From PubChem
Compounds with a hit are over-represented: about 0.84% of the library has one in this group of screens.
SRC3 TRFRET art: TR-FRET artefact, counter-screen to PPARgamma/SRC-3 agonist assay | PPARgamma/SRC-3 format; hits give high values | TR-FRET ratio at 8 µM | 99,000 tested, 0.39% active
PPARg SRC-2 ag: PPARgamma-driven SRC-2 recruitment agonism; activation, % at 8 µM; PPARgamma LBD-SRC-2 recruitment, biochemical; 200,000 tested, 0.34% active; P37231; in the data active = activation above about 22%;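 also: 0% = vehicle and 100% = reference agonist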
Target sequence (P37231 whole entry, looked up, the tested form may be a part): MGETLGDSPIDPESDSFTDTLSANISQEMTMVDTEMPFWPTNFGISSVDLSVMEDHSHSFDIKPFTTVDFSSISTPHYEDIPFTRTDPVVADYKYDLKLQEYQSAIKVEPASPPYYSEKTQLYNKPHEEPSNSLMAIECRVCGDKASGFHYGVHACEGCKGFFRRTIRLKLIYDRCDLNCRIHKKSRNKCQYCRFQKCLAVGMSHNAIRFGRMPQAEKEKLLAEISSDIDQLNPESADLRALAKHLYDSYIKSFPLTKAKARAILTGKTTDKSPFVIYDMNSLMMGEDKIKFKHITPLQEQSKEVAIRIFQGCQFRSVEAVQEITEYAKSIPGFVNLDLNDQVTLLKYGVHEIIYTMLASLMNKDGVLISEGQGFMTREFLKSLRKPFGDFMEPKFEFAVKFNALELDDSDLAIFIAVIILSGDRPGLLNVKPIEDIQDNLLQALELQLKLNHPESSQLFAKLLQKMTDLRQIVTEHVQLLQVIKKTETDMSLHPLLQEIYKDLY
PPARg SRC3 recr: PPARgamma-driven SRC-3 recruitment agonism; 200,000 tested, 0.26% active; activation, % at 8 µM; biochemical PPARgamma/SRC-3 coactivator recruitment assay; P37231; in the data active = activation above about 23%;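 also: 0% = DMSO and 100% = reference agonist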
TR-FRET SRC-2 ct: TR-FRET artefact, counter-screen to PPARgamma/SRC-2 agonist assay. AID 1049. TR-FRET ratio at 8 µM. 200,000 tested, 0.4% active. hits give high values
SRC1 TRFRET art: TR-FRET artefact, counter-screen to PPARgamma/SRC-1 agonist assay. TR-FRET detection artefact counter-screen, emission ratio; hits give high values. TR-FRET ratio at 8 µM. 99,000 tested, 0.34% active; in the data active = TR-FRET ratio above about 2300
PPARg SRC1 recr: agonists of human PPARgamma SRC-1 coactivator recruitment; activation, % at 8 µM; 200,000 tested, 0.41% active; P37231; PPARgamma-SRC-1 coactivator recruitment biochemical assay; AID 631; in the data active = activation above about 19%;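 also: 0% = DMSO and 100% = reference agonist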
Active calls of the source: *; . = no result given. Rule as the data show it, unless noted: active = TR-FRET ratio above about 2000; inactive = the rest.

SMILES | SRC3 TRFRET art | PPARg SRC-2 ag | PPARg SRC3 recr | TR-FRET SRC-2 ct | SRC1 TRFRET art | PPARg SRC1 recr
Cc1c(-c2ccccc2)sc2nc[nH]c(=S)c12 | 2134* | 6 | 9 | 1886 | 2247 | 10
COc1ccc(C(=O)NCc2nnc(SC)n2Cc2ccccc2)cc1 | 1600 | 0 | 0 | 1548 | 1785 | 0
Cc1ccc(-c2cc(-c3ccccc3)c(C#N)c(Br)n2)cc1 | 1644 | -2 | -1 | 1632 | 3299* | 56*
CC(=O)Nc1ccc(S(=O)(=O)NCc2ccc3c(c2)cc(C)n3C)cc1 | . | 10 | 1 | 1733 | . | -1
CCC1CCc2c(sc(NC(=O)C3c4ccccc4Oc4ccccc43)c2C(N)=O)C1 (stereo not drawn) | 1659 | 2 | -2 | 1629 | 1957 | 0
CC(=O)c1ccc(-n2c(SCC(=O)c3c[nH]c4ccccc34)nc3ccccc3c2=O)cc1 | 2096* | 11 | 5 | 1706 | 2168 | 4
O=C1N/C(=C/c2ccc(N3CCOCC3)o2)C(=O)N1c1cccc(Cl)c1 | 1695 | 2 | 4 | 1588 | 1744 | 12
CCOC(=O)CSc1nnc(CNC(=O)c2cccc(C)c2)n1C | 1485 | 2 | -3 | 1451 | 1930 | 5
COCCn1c(Cc2ccccc2)nnc1SCc1ccc([N+](=O)[O-])cc1 | 1567 | 9 | 0 | 1712 | 1924 | 3
CC(C(=O)Nc1ccc2c(c1)OCCO2)c1ccc([N+](=O)[O-])cc1 (stereo not drawn) | 2361* | 0 | 5 | 1717 | 1602 | -2
O=C1c2cccc(OCC(=O)N3CCCc4ccccc43)c2CCN1Cc1ccccc1 | 1467 | 1 | -3 | 1628 | 1537 | 24*
COC(=O)c1c(NC(=O)Cc2ccccc2)sc(C)c1C | . | -1 | -8 | 1586 | . | -4
Nc1ccc2c(c1)Cc1cc([N+](=O)[O-])ccc1-2 | 1573 | 11 | 3 | 2054* | 1760 | 20
COc1cccc(/C=N/NC(=O)c2csc(-n3nc(C)cc3C(F)(F)F)n2)c1 | . | 9 | 27* | 1596 | . | 4
CCOC(=O)c1c(NC(=O)C(C)Sc2cccc[n+]2[O-])sc2c1CCN(Cc1ccccc1)C2 (stereo not drawn) | 1688 | 8 | 3 | 1644 | 1633 | 5
Cc1ccc(S(=O)(=O)NC(=O)c2ccc(Br)o2)cc1 | 1650 | 10 | 1 | 1593 | 1919 | 4
N#Cc1ccc(/C=N/N=C(N)N)cc1 | . | 7 | 26* | 1780 | . | 3
Cc1ccc(C(=O)COC(=O)c2c(C)cc(=O)oc2C)cc1[N+](=O)[O-] | 1839 | 4 | 3 | 1637 | 1881 | 11
COc1ccccc1OCc1nc2ccccc2[nH]1 | . | 23* | -6 | 1592 | . | -3
CSc1nc(N)nc(SCC(=O)C23CC4CC(CC(C4)C2)C3)c1C#N | . | 4 | 13 | 1593 | . | 2
O=C(Cc1cccs1)Nc1ccc(-c2nnc(-c3ccccc3)o2)cc1 | . | 11 | 3 | 1692 | . | 21*
CC(C)(C)c1ccccc1NC(=O)c1c(O)c2cccc3c2n(c1=O)CC3 | 2335* | 1 | -1 | 1499 | 1835 | -8
CN1/C(=C\C(=O)COC(=O)CNC(=O)c2ccccc2F)C(C)(C)c2ccccc21 | 1456 | -4 | 1 | 1664 | 1741 | -1
Cc1oc2ccc(OC(=O)COc3c(F)c(F)c(F)c(F)c3F)cc2c1C(=O)OC(C)C | 1635 | 11 | 1 | 2175* | 1598 | 12
COc1ccc(Nc2cc(C)c3ccccc3n2)cc1 | 1923 | -3 | -2 | 1594 | 1815 | 13
SMILES | SRC3 TRFRET art | PPARg SRC-2 ag | PPARg SRC3 recr | TR-FRET SRC-2 ct | SRC1 TRFRET art | PPARg SRC1 recr
CCOC(=O)CN1C(=N)N(c2nc(NC(C)C)nc(NC(C)C)n2)CC1=O | . | 9 | 6 | 1532 | . | 7
O=C1CCN(S(=O)(=O)c2ccc(Br)cc2)CCN1 | 1527 | -5 | -5 | 1639 | 1647 | -3
Cc1cc2cc(CNC(=O)c3ccc(S(=O)(=O)N(C)C)cc3)ccc2n1C | . | 3 | 2 | 2108* | . | -3
CCOc1ccc(-n2nc3c(=S)[nH]nc(C)c3c2C)cc1 | 2186* | 11 | 18 | 1667 | 2128 | 16
COc1ccc(CCN(C)S(=O)(=O)c2ccc(Cl)nc2)cc1OC | 1616 | 0 | 3 | 1975* | 1881 | 7
COc1ccc2cc(Br)ccc2c1CC(=O)NC(C)(C)C | 2048 | 14 | 17 | 2017* | 2214 | 10
O=C(Nc1cnccn1)c1cccc(C(F)(F)F)c1 | . | 65* | 2 | 2375* | . | 0
CCOC(Cn1cc(C)c(=O)[nH]c1=O)OCC | 1393 | -2 | -2 | 1515 | 1467 | -2
Cc1cccc(N(CC(=O)N2CCOCC2)S(C)(=O)=O)c1C | . | 13 | 16 | 1639 | . | 13
COc1cccc(NC(=S)/C(=C(\[O-])c2ccc(OC(F)F)cc2)[n+]2ccccc2)c1 | 1727 | 5 | 1 | 1987* | 1864 | 5
CCCCc1ccc(/C=C(\C#N)C(N)=S)s1 | 1538 | 0 | -1 | 1625 | 1995 | 4
CC1(C)Cc2ccccc2-c2nc3n(c(=O)c21)CCS3 | 1484 | 5 | 7 | 1747 | 1872 | 4
COc1cccc(NC(=O)Cc2nc(-c3ccccc3)sc2-c2ccc(C)cc2)c1 | 3358* | -6 | 3 | 2590* | 3241* | 2
O=C(NC(=S)Nc1ccccc1)c1ccc(Br)o1 | 1864 | 8 | 5 | 1845 | 1954 | 22*
COC(=O)c1c(C)[nH]c(-c2csc(N)n2)c1C | 1489 | 2 | 3 | 1473 | 1822 | 2
CCCCOC(=O)C(C)Nc1n[nH]c(=O)[nH]c1=O (stereo not drawn) | . | 3 | 3 | 1335 | . | 0
CCN(CC)c1ccc2cc(-c3nc4ccccc4[nH]3)c(=O)oc2c1 | . | 5 | 9 | 1621 | . | 26*
COc1ccnc(Oc2ccc(F)cc2)c1C(=O)N/C=N/OCc1ccccc1 | 1832 | 2 | 2 | 1537 | 1740 | 13
COc1ccc(N2CCN(Cc3nc(N)nc(Nc4ccccc4OC)n3)CC2)cc1 | . | 9 | 2 | 1569 | . | 2
O=C(c1ccc(COc2ccccc2Br)o1)N1N=C(C(F)F)CC1(O)C(F)F (stereo not drawn) | 1646 | -3 | -1 | 1476 | 1935 | -2
Cc1cccc(Nc2ccc(C(=O)N3CCOCC3)cn2)c1 | 1601 | 7 | 3 | 1985* | 2076 | 9
C=CCOc1ccc(Br)cc1CNCCCN1CCOCC1 | 1596 | -7 | -1 | 1506 | 1667 | -1
Cc1ccc(C)c(/C=N/n2cc(-c3ccccc3)[nH]c2=S)c1 | 1480 | 5 | 3 | 1728 | 1705 | -3
CCn1c(SCC(=O)N/N=C/c2c[nH]c3ccccc23)nnc1-c1ccc(C(C)(C)C)cc1 | 1733 | 7 | 3 | 1469 | 1626 | -2
COc1ccc2nc(C)cc(SCC(=O)Nc3c(C)cc(C)cc3C)c2c1 | . | 12 | 7 | 1613 | . | 32*
COc1cccc(-c2csc(N3CCN(C(=S)Nc4ccc(Cl)cc4)CC3)n2)c1 | . | 12 | 13 | 3147* | . | 10
Cc1cc2c(cc(C(=O)NCc3cccnc3)n2Cc2ccc(Cl)cc2)o1 | 1643 | -2 | 0 | 1470 | 1433 | -2
CC(Oc1ccc(Cl)cc1Cl)c1ccn[nH]1 (stereo not drawn) | 1398 | -5 | -4 | 1501 | 1647 | 9
